Most compounds without a hit are left out; they make up all but 1.7% or so of the library.
GLP-1R inv ag: acts as inverse agonist at human GLP-1 receptor. P43220. HEK293 GLP-1R CRE-luciferase, luminescence, 24 h; GLP-1R form is constitutively active. Potency, µM (titrated, usually from 38.3 µM), for inactives: at the top dose activity change, negative = inhibition, actives largely listed as inhibitors. actives 1.6% (n = 410,000); further: on the % scale 0 is the no-effect control and ±100 the full control effect; nearly all actives have a fitted effect of over 55% in size
Target sequence (P43220 whole entry, looked up): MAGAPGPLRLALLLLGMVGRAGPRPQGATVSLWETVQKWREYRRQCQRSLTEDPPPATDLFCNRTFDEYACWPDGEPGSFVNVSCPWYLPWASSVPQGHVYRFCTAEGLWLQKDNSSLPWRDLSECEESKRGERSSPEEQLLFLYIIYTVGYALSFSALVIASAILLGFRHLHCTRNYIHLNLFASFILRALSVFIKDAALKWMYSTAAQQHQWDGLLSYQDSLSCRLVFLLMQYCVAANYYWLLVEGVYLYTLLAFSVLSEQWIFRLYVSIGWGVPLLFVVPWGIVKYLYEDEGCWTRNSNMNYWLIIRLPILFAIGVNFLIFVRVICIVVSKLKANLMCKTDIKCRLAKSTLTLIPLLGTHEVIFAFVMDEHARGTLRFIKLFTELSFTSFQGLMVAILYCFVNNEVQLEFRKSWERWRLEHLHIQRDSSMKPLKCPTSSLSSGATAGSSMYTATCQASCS
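Seeding at 200 cells/uL, 12 h culture, 24 hr compound treatment, then luciferase reagent and a luminescence read; cells are HEK293 stably expressing a constitutively active GLP-1R plus cAMP-responsive luciferase.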
GLP1R ag: agonists of human GLP-1 receptor; AID 624172; HEK293 GLP-1R CRE-luciferase, luminescence, 4-6 h; cells express a hypersensitive GLP-1R form; actives 0.007% (n = 380,000); Potency, µM (highest dose often 45.6 µM), for inactives: at the highest dose activation, hits mostly activators; P43220; further: % of control where 0% means no effect
PTHR1 ag: agonists of human PTHR1 parathyroid hormone receptor | Q03431 | HEK293 GP2 PTHR1 cells, GloSensor cAMP luminescence, 1 h | Potency, µM (doses to about 115 µM), without a hit: top-dose activation, actives largely listed as activators | actives 0.075% (n = 410,000) | AID 743266; further: nearly all actives have a fitted effect of over 55% in size
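HEK-293-derived GP2 cells expressing PTHR1 and a GloSensor cAMP reporter, 3,000/well, plated overnight, given luciferin plus IBMX (each 0.5 mM as added) for 1 h at 37 °C, then compound for 1 h at 37 °C. Luminescence was read after 15 min at room temperature.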
GLP1R cytotox: cytotoxicity counter-screen for GLP-1 receptor inverse agonists. Potency, µM (doses to about 38.3 µM), without a hit: top-dose activity change, negative = inhibition, most hits filed as inhibitors. AID 624418. actives 0.13% (n = 410,000). HEK293 cAMP-luciferase reporter cells, luminescence, 24 h;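 further: loss of luciferase light is scored as toxicity; on the % scale 0 is the no-effect control and ±100 the full control effect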
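Here, cytotoxicity is scored as loss of luminescence. The MLSMR collection was tested on cells seeded in medium containing 10% Nu serum, with a 24 hr compound exposure preceded by 12 hours of culture.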
An asterisk follows results filed as active; i = inactive; ? = inconclusive; · = not tested or not shown; [ ] = dose if it differs, or a comment. The call rests on the fitted dose curve; in most records, active means well fitted curve in the direction sought with a large enough effect; inconclusive means small, poorly fitted or top-dose-only effect, or another doubt; inactive means no such curve, though single readings can be large; an effect the other way counts as inactive or inconclusive. Potency means the concentration at half of the fitted maximal effect.

SMILES	GLP-1R inv ag	GLP1R ag	PTHR1 ag	GLP1R cytotox
COc1ccc(C(=O)Nc2nc3ccccc3[nH]2)cc1	?	-4.7%	-32.0%	?
Cc1ccc(NC(=O)CN(C)C(=O)c2ccc(NS(=O)(=O)c3cccc([N+](=O)[O-])c3)cc2)cc1	11.1%	-1.4%	-12.6%	-9.9%
COC(=O)c1ccc(NC(=S)NC2CCCCC2C)cc1 (centres undefined)	10µM*	0.3%	-7.3%	?
O=C(c1cnc(N2CCN(c3ccccn3)CC2)c2ccccc12)N1CCN(c2cccc(Cl)c2)CC1	2.24µM*	2.1%	-48.8%	-19.2%
C=CCN1CCCC1CNC(=O)c1cc(S(N)(=O)=O)cc(OC)c1OC (centres undefined)	·	21.7%	·	·
O=[N+]([O-])c1ccc(-n2nnnc2-c2ccccc2)c([N+](=O)[O-])c1	?	-29.4%	-34.1%	10µM*
Cc1ccc(CNC(=O)C2CCCN(c3ncnc4onc(-c5ccc(F)cc5)c34)C2)cc1 (centres undefined)	-4.2%	·	i	-1.4%
CN(C)c1ccc(C(CNC(=O)c2ccccc2Cl)N2CCCC2)cc1 (centres undefined)	35.7%	·	-3.1%	-11.3%
O=C(Nc1cccc2c(=O)cc(-c3nn[nH]n3)oc12)c1ccc(OCCCCc2ccccc2)cc1	·	-1.7%	·	·
O=[N+]([O-])c1cc(S(=O)(=O)N2CCCCCC2)ccc1Cl	?	-5.5%	-45.0%	11.2µM*
COC(=O)c1ccc(NC(=O)Nc2ccc(F)cc2)cc1	?	1.3%	-16.4%[57.5 µM]	-27.5%
CSC[C@H]1CN(CCc2ccccc2)C(=O)[C@@H]1CC(=O)Nc1ccc(Br)cc1	10µM*	4.6%	-33.2%	-13.4%
O=C(NCCc1ccc(Cl)cc1)C1CCCN(S(=O)(=O)N2CCCCCC2)C1 (centres undefined)	5.62µM*	9.6%	-37.4%	-3.4%
O=C(CN1C(=O)c2ccccc2S1(=O)=O)c1ccc(F)cc1	2.24µM*	-6.9%	-40.3%	-8.6%
Cc1noc(C)c1CCC(=O)NC1CCCN(Cc2ccc(CC(C)C)cc2)C1 (centres undefined)	10µM*	-3.7%	-31.2%	-17.3%
Cc1cc(C)c(-n2nnnc2SCC(=O)c2cccs2)c(C)c1	12.6µM*	9.7%	i	0.7%
CN(C)CCCN(C(=O)c1cccs1)c1nc2ccc(F)cc2s1	-6.8%	·	i	?
COc1cccc(-n2cc(C(=O)Nc3cccc(C(F)(F)F)c3)c3ccccc3c2=O)c1	-7.8%	·	i	-3.9%
Cc1ccc(C)c(N2CCN(C(=O)c3c(C)oc4nc(C)nc(N5CCOCC5)c34)CC2)c1	-0.8%	·	i	9.5%
O=C(NCc1ccccc1)c1cccc(COc2ccc3c(c2)CCC3)c1	4.47µM*	-2.4%	-7.5%	-4.7%
CC1=CC2=NC(=O)/C(=C\c3cccn3CCOc3cccc(C)c3)C(=N)N2O1	10µM*	8.5%	-20.6%	-4.1%
COc1ccc(C(O)(CCC(C)C)C(CN2CCOCC2)c2ccc(Cl)cc2)cc1 (centres undefined)	?	9.4%	-10.9%	?
CCc1ccccc1OCC(=O)Nc1cccc(S(=O)(=O)N2CCCC2)c1	11.2µM*	7.9%	-28.3%	1.7%
COc1cc(-c2nnc(SCC(=O)N(Cc3ccccc3)C(C)(C)C)o2)cc(OC)c1OC	?	5.0%	-4.0%[57.5 µM]	26.1%
CSc1cccc(NC(=O)C(=O)NCc2ccccc2)c1	6.8%	4.8%	-14.0%	-2.9%
SMILES	GLP-1R inv ag	GLP1R ag	PTHR1 ag	GLP1R cytotox
COc1ccccc1N1CCN(C(=O)c2ccc3[nH]c4c(c3c2)CCCC4)CC1	10µM*	0.6%	-71.8%	3.7%
COc1ccccc1NS(=O)(=O)c1cccc(C(=O)NCC(c2ccccc2OC)N2CCCC2)c1 (centres undefined)	?	5.3%	-17.9%	11.2%
O=C(NCCCn1ccnc1)c1ccc(N2CCCCCC2)c([N+](=O)[O-])c1	5.01µM*	14.6%	i	-1.0%
CCOC(=O)c1scc(-c2ccccc2)c1S(=O)(=O)N1CCN(c2ccccc2OC)CC1	?	·	i	-11.9%
CC(=O)OCC(=O)[C@@]1(O)CCC2C3C[C@H](C)C4=CC(=O)C=CC4(C)C3C(O)CC21C (some centres undefined)	·	-2.0%	·	·
Cc1cc(N2CCN(C)CC2)nc2ccc(NC(=S)N3CCCCCC3)cc12	11.2µM*	21.3%	i	-15.4%
CCC(=O)N1CCCc2cc(S(=O)(=O)Nc3ccc(C)c(C)c3)ccc21	-28.2%	1.6%	-26.5%	-13.5%
Cc1ccc(CNc2nc3ccccc3n3c(C)nnc23)cc1	15.3%	·	i	0.0%
CC(C)c1cc(-c2nc(-c3ccc(Cl)cc3)no2)n[nH]1	?	·	-47.0%	-0.1%
CCc1cc(C(=O)OC)c(NC(=O)CN2CCN(C(=O)c3ccco3)CC2)s1	10.4%	9.5%	-77.3%	7.8%
COc1ccccc1CNCc1cc(OC)c(OC)cc1OC	1.2%	-9.2%	-24.9%[57.5 µM]	1.0%
Cc1csc(NC(=S)NC(=O)c2ccccc2)n1	3.55µM*	8.2%	-13.4%	?
COc1cc(Cl)c(C)cc1NCC(=O)Nc1cccc(S(=O)(=O)N2CCCC2)c1	8.91µM*	-5.4%	-51.3%	-15.4%
Cc1nn(C(C)C(=O)NCc2ccc(OC(C)C)cc2)c(=O)c2c1sc1ccccc12 (centres undefined)	-18.9%	·	?	16.7%
Cc1ccc(C2=NN(C(=O)CCl)C(c3cccs3)C2)o1 (centres undefined)	3.16µM*	10.3%	-29.7%	?
CN(C)c1ccc(C2CNC(c3ccc(Cl)c([N+](=O)[O-])c3)c3[nH]c4ccccc4c32)cc1 (centres undefined)	4.47µM*	-2.3%	i	14.7%
CCC(=O)c1ccc(N2CCN(C(=O)c3ccccc3F)CC2)c(F)c1	2.7%	12.4%	-18.3%	-0.3%
COc1ccccc1C1c2ccc3ccccc3c2Oc2ncn(CCN(C)C)c(=N)c21 (centres undefined)	2.82µM*	21.7%	i	?
O=S(=O)(c1cccc(F)c1)N1CCC(Oc2ccc(-n3cnnn3)cc2)CC1	16.0%	·	-11.8%	5.4%
COC(=O)[C@]12CCC(C)(C)C[C@@H]1[C@@H]1C(=O)C=C3[C@@]4(C)C=C(C#N)C(=O)C(C)(C)[C@@H]4CC[C@@]3(C)[C@]1(C)CC2	·	5.0%	·	·
CC1=C(C(=O)Nc2ccccc2C)C(c2cccs2)n2nc(SCc3ccccc3)nc2N1 (centres undefined)	-1.5%	-0.4%	-3.9%	0.4%
COc1ccc(NC(=O)C2Cc3cc(S(=O)(=O)N4CCCCC4)ccc3N2C(C)=O)cc1Cl (centres undefined)	10µM*	-2.6%	-13.7%	-4.5%

Assay outcomes as filed in PubChem.
